Screening results: PubChem BioAssay, several laboratories
ABCB6 inh MLPCN: blocks the human ABCB6 transporter | Q9NP58 | K562-ABCB6 porphyrin accumulation, flow cytometry, 1 h; stronger effect = lower value | fluorescence ratio to DMSO, % at 10 µM | 0.19% of 360,000 active;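 active = fluorescence ratio to DMSO below 75%, the collection mean minus 3 SD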;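 also: signal is porphyrin accumulated inside mitochondria; 100% equals median channel fluorescence of DMSO control wells; lower ratio means ABCB6 inhibition with less porphyrin fluorescence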
SMARCA2 activ: SMARCA2 function activation, primary screen; MG213 cells, MMTV-luciferase reporter, dexamethasone, overnight; activation, % at 9.1 µM; 1% of 370,000 active; AID 652017; in the data active = activation above about 7.8%;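 also: 0% = vehicle wells and 100% = reference activator wells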
MsrA inhibitor: bovine MsrA inhibition. inhibition, % at 15.5 µM. purified bovine MsrA, absorbance read-out. 0.75% of 360,000 active. AID 651718;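 also: 0% = vehicle wells with enzyme and 100% = reference inhibitor wells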
MsrA act: activators of bovine methionine sulfoxide reductase A; activation, % at 10.6 µM; AID 602163; purified bovine MsrA, absorbance read-out; 0.3% of 360,000 active; in the data active = activation above about 7.5%;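 also: 0% = vehicle and 100% = reference activator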
MsrA conf: bovine MsrA inhibition, confirmed; inhibition, % at 15.5 µM; purified bovine MsrA, absorbance read-out; shares compounds with MsrA inhibitor; 41% of 2,300 active; AID 651822;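 also: coupled to thioredoxin reductase with NADPH and selenocystamine and DMSO as substrate; 0% = vehicle only and 100% = full effect of reference inhibitor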
An asterisk follows results filed as active; x = no result given. A selection: hits, their analogues and other compounds. The true share with any hit is near 2.1%. Rule as the data show it, unless noted: active = inhibition above about 4.5%; inactive = the rest.

SMILES	ABCB6 inh MLPCN	SMARCA2 activ	MsrA inhibitor	MsrA act	MsrA conf
COC(=O)[C@]12C[C@H](CC(=O)N3CCN(C(=O)c4ccco4)CC3)C(=O)N(Cc3cccc4ccccc34)C1=C[C@H](COCc1ccccc1)O[C@@H]2C	x	-2	x	x	x
CCCCC(=O)N1CCN(C(=O)c2ccc3c(c2)nc(C)n3C2CCCC2)CC1	x	-6	x	x	x
Cn1cnc([N+](=O)[O-])c1S(=O)(=O)Oc1ccc(Cl)cc1	107	-1	23*	-1	13*
Cc1ccc(/C=N\Nc2cn[nH]c(=O)c2Cl)cc1	96	3	7.8*	-6	6.6*
COC(=O)[C@H](C(C)C)N(CCCc1cn(CC2CCCCC2)nn1)S(=O)(=O)c1ccccc1Br	x	-3	x	x	x
Cc1ccc(-n2c(Cc3cccs3)nnc2SCC(=O)Nc2cccc3ccccc23)cc1	x	-7	x	x	x
NC(=S)N/N=C/c1ccc(-c2cccc([N+](=O)[O-])c2)o1	97	2	5.1*	-3	7.6*
CCCCn1cnc2c(Sc3c([N+](=O)[O-])ncn3C)nc(N)nc21	106	0	5.2*	-2	4
CCC(NC(=O)Cc1c(C)c2cc3c(cc2oc1=O)OC(C)(C)CC3)C(=O)O (stereo not drawn)	102	3	5.2*	0	3
COc1ccc(-n2c(SCC(=O)Nc3ccc(S(=O)(=O)Nc4nccs4)cc3)nnc2-c2ccccc2)cc1	x	-3	x	x	x
Cc1[nH]nc2c1C(c1ccsc1)C1=C(CC(C)(C)CC1=O)N2 (stereo not drawn)	88	-3	4.7*	-14	3
Cc1c(C(=O)O)cccc1-c1ccc(/C=N/n2cnnc2)o1	96	-2	6.5*	-6	4.7*
O=C1OC(c2ccccc2)=N/C1=C\N1CCCCC1	101	3	5.7*	-2	6.9*
CCCCOC(=O)C1CN(c2ccccc2)N=C1C(=O)OCC (stereo not drawn)	97	-3	53*	0	2
COc1ccc(-c2csc(CCn3nc(C)cc3C)n2)cc1	101	-6	2	-4	x
CCCNC(=S)N(Cc1ccccc1)Cc1nc2ccccc2c(=O)[nH]1	96	-6	47*	-7	-1
CC(C)c1nnc(NC(=O)c2nc(S(=O)(=O)Cc3ccccc3F)ncc2Cl)s1	x	-8	2	x	x
O=[N+]([O-])c1ccccc1NC(=S)N/N=C/c1ccc(O)c(O)c1	100	1	5.9*	-5	7.3*
C/C(=N/NC(=O)Cc1c(C)[nH][nH]c1=O)c1ccc(O)cc1	100	-3	0	-9	x
CCOC(=O)[C@]12CCCC3=C1N(CCC3)C(=O)[C@@H](CC(=O)N1CCCCC1)C2	x	-4	x	x	x
COc1ccc2cc(-c3nc4ccccc4n3C)c(=O)oc2c1	97	4	4.9*	-5	2
CN(C)S(=O)(=O)c1cccc(C(=O)N/N=C\c2ccnc3ccccc23)c1	x	-8	x	x	x
c1ccc2c(c1)nc(-c1ccncc1)n1nnnc21	95	2	13*	-7	12*
CSc1ccc(/C=C/C(=O)OCC(=O)NC2CC2)cc1	95	0	5.0*	-4	3
O=Cc1ccc(OCc2ccccn2)cc1	94	1	0	-2	x
SMILES	ABCB6 inh MLPCN	SMARCA2 activ	MsrA inhibitor	MsrA act	MsrA conf
CN(C)c1ccc(NC2=C(Cl)C(=O)c3ccccc3C2=O)cc1	98	-8	8.2*	-1	3
CC(C)(C)N(NC(=O)NCCCl)C(=O)c1ccccc1Cl	x	4	x	x	x
Nc1nc(SCc2ccccc2)c2ncn(C3OC(CO)C(O)C3O)c2n1 (stereo not drawn)	100	2	0	1	x
O=c1[nH]c(/C=C\c2ccc(O)cc2)nc(O)c1[N+](=O)[O-]	104	2	4	-4	x
O=C(CSc1nnc(-c2cnccn2)n1-c1ccccc1)c1ccccc1Br	x	1	x	x	x
Cc1c(NC(=S)N/N=C/C=C/c2ccccc2)c(=O)n(-c2ccccc2)n1C	105	2	6.4*	-6	6.8*
O=Cc1c(-c2ccc(F)cc2)nc2ccccn12	99	-3	9.1*	-1	3
Cc1ccc(NC(=O)CN2C(=O)N/C(=C/c3ccccc3OCc3cccc(C(=O)O)c3)C2=O)cc1	101	4	4.7*	-4	3
COc1ccc(/C=C/C(=O)NC(=S)Nc2ccc(S(=O)(=O)Nc3cc(C)on3)cc2)cc1	97	-3	5.0*	-6	5.7*
CC(=O)NC(c1ccccc1)c1nc(-c2cnc3ccccc3c2)cs1 (stereo not drawn)	86	-7	1	0	x
CC(C)c1ccc(C(=O)N2CCCCC2c2cc(C(=O)Nc3ccncc3)no2)cc1 (stereo not drawn)	97	-4	1	4	x
CCOC(=O)c1cccc(-n2cccc2/C=C2\NC(=O)N(CC(=O)O)C2=O)c1	98	-1	5.0*	-4	5
